High-throughput results from PubChem BioAssay.
Rv3671c protease: Rv3671c serine protease inhibitors, primary screen, biochemical, fluorescence polarization, M. tuberculosis H37Rv; inhibition, % at 5.96 µM; 0.048% of 320,000 active; AID 2606, 2010; in the data active means inhibition above about 38%;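 further: extracellular domain of Rv3671c used as enzyme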
Target sequence (P9WHR9 whole entry, looked up, the tested form may be a part): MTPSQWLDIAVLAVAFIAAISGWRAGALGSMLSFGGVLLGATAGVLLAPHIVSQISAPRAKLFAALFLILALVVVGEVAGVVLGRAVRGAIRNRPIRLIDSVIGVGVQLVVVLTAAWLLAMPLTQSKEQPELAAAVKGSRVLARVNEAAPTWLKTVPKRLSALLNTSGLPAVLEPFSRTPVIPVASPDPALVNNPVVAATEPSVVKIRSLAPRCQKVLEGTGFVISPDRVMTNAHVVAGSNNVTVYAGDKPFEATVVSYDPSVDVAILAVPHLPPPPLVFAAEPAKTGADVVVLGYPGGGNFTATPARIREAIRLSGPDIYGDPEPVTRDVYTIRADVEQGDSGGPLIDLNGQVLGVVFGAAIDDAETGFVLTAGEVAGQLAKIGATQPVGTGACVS
Mtb UGM inh: M. tuberculosis UGM enzyme inhibitors, primary screen, biochemical, fluorescence polarization, single point; purified UGM, fluorescence polarization probe displacement; inhibition, % at 10 µM; AID 504406, 2011; 0.06% of 320,000 active; UDP-galactopyranose mutase (Mycobacterium tuberculosis (strain ATCC 25618 / H37Rv)), …; in the data active means inhibition above about 10%, passing the limit was not always enough
GDH-TPI counter-1: GDH-TPI coupling enzyme inhibitors, primary screen, artefact control for M. tuberculosis FBA inhibitor project, biochemical, absorbance, full deck; AID 588335, 2011; GDH-TPI coupled enzyme counterscreen, NADH absorbance; 1.2% of 360,000 active; inhibition, % at 4.8 µM; in the data active means inhibition above about 30%
FBA Mtb inh: Mtb FBA enzyme inhibitors, primary screen, biochemical, fluorescence, strain H37Rv; Fructose-bisphosphate aldolase (Mycobacterium tuberculosis (strain ATCC 25618 / H37Rv)), …; purified M. tuberculosis FBA, fluorescence read-out; inhibition, % at 1 µM; 2.3% of 360,000 active
Mtb hypoxia rep: PubChem AID 1159583; 0.1% of 300,000 active; M. tuberculosis hypoxia-regulated fluorescent reporter, fluorescence; fluorescence inhibition, % (test concentration not listed); in the data active means fluorescence inhibition mostly above about 23%, no sharp cut-off; inactive means mostly below about 17%
FadD28 binding: inhibitors of FadD28 bisubstrate probe binding, primary screen, biochemical, fluorescence polarization, single point | Mycobacterium tuberculosis FadD28 fatty-acid-AMP ligase | inhibition, % at 12.5 µM | 0.22% of 360,000 active; in the data active means inhibition above about 8.5%, passing the limit was not always enough
Mtb FBA inh conf: M. tuberculosis aldolase blockers, biochemical, fluorescence, strain H37Rv, confirmation; shares compounds with FBA Mtb inh; purified M. tuberculosis FBA, fluorescence read-out; inhibition, % at 1 µM; 78% of 5,600 active; AID 651616, 2012
GDH-TPI counter-2: GDH-TPI coupling enzyme inhibitors, artefact control for M. tuberculosis FBA inhibitor project, biochemical, fluorescence, high throughput; shares compounds with FBA Mtb inh; GDH-TPI coupled enzyme counterscreen; inhibition, % at 1 µM; 81% of 5,600 active; in the data active means inhibition above about 10%
Of the large screens only hits and unclear results are named; the others gave an inactive call (follow-up assays come after a bar, where shown). This is a sample that favours compounds with a hit; in the whole collection about 3.5% have one here. Unless noted, no stated cut-off is given here; in the data, active means inhibition above about 27%; inactive means the rest.

Oc1ccc(-c2nc3ccccc3s2)c(O)c1	FBA Mtb inh 37.0 | Mtb FBA inh conf 106.1 | GDH-TPI counter-2 84.3
CC1(C)Cc2c(C#N)c(N3CCOCC3)nc(Cc3ccccc3)c2CO1	FBA Mtb inh 35 (no result: Mtb hypoxia rep) | Mtb FBA inh conf 65 | GDH-TPI counter-2 52
COc1ccc(Br)cc1C=NNC(=O)c1ccco1	none (no result: Rv3671c protease, Mtb UGM inh, GDH-TPI counter-1, FBA Mtb inh, FadD28 binding)
COc1ccc(NC(=O)C2CC2)cc1OC1CCCC1	FBA Mtb inh 73 | Mtb FBA inh conf 68 | GDH-TPI counter-2 54
CN(C(=O)c1ccncc1)c1nnc(-c2ccncc2)s1	FBA Mtb inh 43 (no result: Mtb hypoxia rep) | Mtb FBA inh conf 92 | GDH-TPI counter-2 81
O=C(NN=Cc1ccccn1)c1cc(-c2ccc3ccccc3c2)n[nH]1	none (no result: Rv3671c protease, Mtb UGM inh, GDH-TPI counter-1, FBA Mtb inh, FadD28 binding)
COC(=O)C1=CN(Cc2ccc(OC)c(OC)c2)C=C(C(=O)OC)C1c1ccc(F)cc1	FBA Mtb inh 97 (no result: Mtb hypoxia rep) | Mtb FBA inh conf active | GDH-TPI counter-2 142
Cc1ccc(C2NC(=O)NC3=C2CCc2ccccc23)cc1 (centres undefined)	FBA Mtb inh 35 | Mtb FBA inh conf 61 | GDH-TPI counter-2 55
CC(C)c1ccc(C2NC(=O)NC3=C2CCc2ccccc23)cc1 (centres undefined)	FBA Mtb inh 32 | Mtb FBA inh conf 63 | GDH-TPI counter-2 35
N#CCC(=O)NN=Cc1cn(Cc2ccc(Cl)cc2Cl)c2ccccc12	none (no result: Rv3671c protease, Mtb UGM inh, GDH-TPI counter-1, FBA Mtb inh, FadD28 binding)
COc1ccc2oc(C(=O)OCC(=O)NCCc3ccc(S(N)(=O)=O)cc3)c(C)c2c1	FBA Mtb inh 37.8 | Mtb FBA inh conf active | GDH-TPI counter-2 183.8
CC(=N/N=C1/NC(=O)C(CC(=O)Nc2ccc(C)c(Cl)c2)S1)C(C)(C)C (centres undefined)	none (no result: Rv3671c protease, Mtb UGM inh, GDH-TPI counter-1, FBA Mtb inh, FadD28 binding)
COc1ccc(C2=NN(C(=O)CCCC(=O)O)C(c3cccs3)C2)cc1OC (centres undefined)	none
CCOc1ccc2nc(NCCNC(=O)C(C)C)c(C)cc2c1	FBA Mtb inh 35.3 (no result: Mtb hypoxia rep) | Mtb FBA inh conf 85.8 | GDH-TPI counter-2 65.9
CC(=O)c1cc2c(s1)-c1cc(F)ccc1OC2	FBA Mtb inh 87 | Mtb FBA inh conf 63 | GDH-TPI counter-2 51
Cc1ccccc1S(=O)(=O)c1cc2ccccc2nc1N	FBA Mtb inh 46.2 | Mtb FBA inh conf active | GDH-TPI counter-2 active
CSc1ccccc1-c1cnc2cccnn12	none (no result: Rv3671c protease, Mtb UGM inh, Mtb hypoxia rep)
N#Cc1c(NCCCO)nc(-c2ccco2)c2c1CCCC2	FBA Mtb inh 27.0 (no result: Mtb hypoxia rep) | Mtb FBA inh conf 51.8 | GDH-TPI counter-2 43.6
C#CCOCCOCCOCCNc1nc(N2CCN(C(=O)CCCCCCCCCCNC(=O)Cn3cc(CC(C)O)nn3)CC2)nc(N2CCN(C(=O)CCCCCCCCCCNC(=O)C(C(C)O)n3cc(C)nn3)CC2)n1 (centres undefined)	none (no result: Rv3671c protease, Mtb UGM inh, GDH-TPI counter-1, FBA Mtb inh, FadD28 binding)
Cc1c(NCc2cccnc2)cccc1C(=O)O	FBA Mtb inh 100 | Mtb FBA inh conf 112 | GDH-TPI counter-2 100
O=C(COC(=O)[C@@H]1CC(O)CN1S(=O)(=O)c1ccccc1[N+](=O)[O-])c1ccccc1 (some centres undefined)	none
COc1ccccc1Oc1c(C)oc2cc(OC(=O)c3ccco3)ccc2c1=O	FBA Mtb inh 54.8 | Mtb FBA inh conf 118.5 | GDH-TPI counter-2 111.1
CCc1cccc2c(C(=O)COC(=O)c3nccnc3N)c[nH]c12	none
COc1cccc(C=NNC(=O)c2nnn(-c3nonc3N)c2CN(C)c2ccccc2)c1	none (no result: Rv3671c protease, Mtb UGM inh, GDH-TPI counter-1, FBA Mtb inh, FadD28 binding)
O=C1C2CCCCC2C(=O)N1CCCCN1CCN(c2nsc3ccccc23)CC1 (centres undefined)	none (no result: Rv3671c protease, Mtb UGM inh, GDH-TPI counter-1, FBA Mtb inh, FadD28 binding)
COC(=O)C1=CN(Cc2ccc(OC)cc2)C=C(C(=O)OC)C1c1cccs1	FBA Mtb inh 71 | Mtb FBA inh conf inactive | GDH-TPI counter-2 inactive
Cn1c(=O)n(Cc2ccc(F)cc2)c(=O)c2c1nc1n2CCCN1C1CCCCC1	FBA Mtb inh 29 (no result: Mtb hypoxia rep) | Mtb FBA inh conf 154 | GDH-TPI counter-2 147
